Results: the supplement of paper PMC6555819

Columns and labels:
Test in all cases: PBM binding z-score (relative to random genomic background probes); higher = stronger binding; sequences stand for … in GC…GCGATTGACAGCGTAGAATGAAGG
[1] = system: FXR:RXRa (NR concentration 270 nM, RXRa partner concentration 90 nM)
In short: (§1)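 Custom Agilent 4×180K protein-binding microarrays carried double-stranded probes, each with a 34-nt variable region. These regions held direct-repeat seeds, single-nucleotide variants, half-site ablations and random human genomic background sequences. Ligand-free nuclear receptor dimers were incubated on the arrays for 1 h, antibodies against each partner (one per run) detected binding, and scanned fluorescence was regression-normalized. Binding z-scores take the random background probes as reference.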

[2] = system: LXRa:RXRa (NR concentration 270 nM, RXRa partner concentration 90 nM)
In short: as §1

[3] = system: LXRa homodimer (NR concentration 270 nM)
In short: as §1

[4] = system: LXRb:RXRa (NR concentration 270 nM, RXRa partner concentration 90 nM)
In short: as §1

[5] = system: LXRb homodimer (NR concentration 270 nM)
In short: as §1

[6] = system: PPARa:RXRa (NR concentration 270 nM, RXRa partner concentration 90 nM)
In short: as §1

[7] = system: PPARg:RXRa (NR concentration 180 nM, RXRa partner concentration 90 nM)
In short: as §1

[8] = system: PPARg:RXRa 270nM:90nM, anti-RXR (NR concentration 270 nM, RXRa partner concentration 90 nM)
In short: as §1

[9] = system: PPARg:RXRa 30nM:10nM, anti-RXR (NR concentration 30 nM, RXRa partner concentration 10 nM)
In short: as §1

[10] = system: PPARg:RXRa 90nM:30nM, anti-RXR (NR concentration 90 nM, RXRa partner concentration 30 nM)
In short: as §1

[11] = system: PPARg:RXRa DBDmut IVT, anti-RXR (DBD mutation: RXRa K156A/R161A, NR concentration 270 nM, RXRa partner concentration 90 nM)
In short: as §1

[12] = system: PPARg:RXRa IVT, anti-PPARg (NR concentration 270 nM, RXRa partner concentration 90 nM)
In short: as §1

[13] = system: PPARg DBDmut:RXRa IVT, anti-PPARg (DBD mutation: PPARg1 K132A/R137A, NR concentration 270 nM, RXRa partner concentration 90 nM)
In short: as §1

[14] = system: PPARg DBDmut IVT, anti-PPARg (DBD mutation: PPARg1 K132A/R137A, NR concentration 270 nM)
In short: as §1

[15] = system: PPARg homodimer (NR concentration 180 nM)
In short: as §1

[16] = system: PXR:RXRa (NR concentration 270 nM, RXRa partner concentration 90 nM)
In short: as §1

[17] = system: PXR homodimer (NR concentration 270 nM)
In short: as §1

[18] = system: RARa:RXR (NR concentration 270 nM, RXRa partner concentration 90 nM)
In short: as §1

[19] = system: RARa homodimer (NR concentration 270 nM)
In short: as §1

[20] = system: RARb:RXRa (NR concentration 270 nM, RXRa partner concentration 90 nM)
In short: as §1

Row | Sequence | PBM binding z-score [1] | PBM binding z-score [2] | PBM binding z-score [3] | PBM binding z-score [4] | PBM binding z-score [5] | PBM binding z-score [6] | PBM binding z-score [7] | PBM binding z-score [8] | PBM binding z-score [9] | PBM binding z-score [10] | PBM binding z-score [11] | PBM binding z-score [12] | PBM binding z-score [13] | PBM binding z-score [14] | PBM binding z-score [15] | PBM binding z-score [16] | PBM binding z-score [17] | PBM binding z-score [18] | PBM binding z-score [19] | PBM binding z-score [20]
1 | ACATGTAGGTTAAGGGTCATTCAGGTTGGTTCGC | 5.47 | 4.89 | 3.12 | 4.5 | 1.95 | 6.02 | 11.1 | 9.37 | 8.78 | 11 | 6.63 | 7.34 | 4.14 | 3.37 | 4.52 | 5.46 | 2.78 | 5.86 | 2.44 | 3.53
2 | TGAATGAGTTTAAAGATCAGGGAACGTGGCGTCG | -0.0413 | 0.111 | -0.578 | -0.0738 | 0.209 | 0.791 | 0.824 | 1.77 | 1.35 | 1.46 | -0.728 | -0.0345 | 0.667 | -0.281 | 0.122 | 0.802 | 0.782 | 0.485 | 0.41 | 0.682
3 | ATCTCTAGGTAACCAAATTCAGTGAATGCCGAAC | 0.306 | 0.196 | 0.385 | 0.283 | 0.743 | 0.476 | 0.6 | 0.634 | 0.182 | 0.59 | 3.66 | 2.72 | 0.888 | 0.995 | 0.658 | 0.0913 | 0.615 | 0.166 | 0.995 | 0.377
4 | TCTATTGGTTGATTAGGGCAACCGAAACAGCGGA | 0.575 | 0.37 | -0.105 | 0.525 | 0.775 | 0.817 | 0.0989 | 1.86 | 3.2 | 2.59 | 1.96 | 1.31 | 1.58 | 0.647 | 1.38 | 0.573 | 0.277 | 0.835 | 0.652 | 1.06
5 | CCTGCTAGGTCATGGTCAGCTGATCTACAGTATG | 4.51 | 2.68 | -0.139 | 2.21 | -0.492 | 3.96 | 3.02 | 3.1 | 0.862 | 2.09 | 4.74 | 4.18 | 0.184 | 0.177 | 2.39 | 2.18 | -0.463 | 2.89 | -0.136 | 4.21
6 | CCTGCTAGGTCAATGGTCAGTTAAAGCAGCTCGC | 3.02 | 2.09 | 0.0181 | 1.53 | -0.0412 | 3.22 | 4.36 | 4.88 | 2.78 | 4.69 | 4.28 | 3.9 | -0.811 | -0.609 | 1.46 | 0.845 | -0.135 | 1.69 | -0.34 | 3.95
7 | CCAGACAGATGAAAGGTAACTCAGTCTGGTACGC | -0.273 | 0.0444 | -0.381 | 0.156 | -0.167 | 0.579 | 0.879 | 1.21 | 0.636 | 0.829 | -0.108 | -0.154 | -0.0341 | -0.512 | 0.444 | 0.0908 | 0.0132 | 0.186 | 0.861 | 0.167
8 | TCTATTAGTTGAAGGGTAACCGACGAGTCCGTTT | 1.06 | 1.12 | 0.425 | 1.17 | 0.781 | 1.35 | 0.607 | 2.8 | 4.16 | 3.37 | 2.52 | 0.636 | 0.556 | 0.761 | 1.56 | 1.03 | 0.714 | 1.09 | 1.6 | 0.96
9 | CCAGGCAGGTGAGAAGGTAACTCAGCCTCGATTA | -0.311 | -0.32 | -0.49 | -0.277 | -0.875 | 0.473 | 0.238 | 0.813 | -0.448 | 0.0901 | 0.637 | 0.291 | -1.38 | -1.33 | -0.318 | -0.256 | -0.513 | -0.0086 | -0.442 | 0.36
10 | GCTATTAGTTAAAAGGGCAACCGAATGATTCTCG | 0.183 | 0.439 | 0.409 | 0.624 | -0.5 | 2.02 | 1.84 | 3.45 | 1.77 | 3.13 | 0.433 | 0.998 | 0.676 | -0.168 | 1.15 | 0.537 | 0.39 | 0.874 | 1.2 | 1.97
11 | AGTCAAAGTTTACTAGGTAACGTAAGATTCAGCT | -0.0676 | 0.666 | 0.138 | 0.287 | 0.0239 | 2.28 | 3.46 | 3.72 | 1.13 | 2.53 | 3.45 | 4.76 | 0.895 | 0.737 | 0.729 | 0.455 | 0.255 | 0.426 | 0.29 | 1.81
12 | AGAATGAGGTTATTCAGATCAGGGAATTGCGGTC | 2.47 | 1.98 | 0.596 | 1.51 | 0.0526 | 3.31 | 1.58 | 1.96 | 0.851 | 1.27 | 3.18 | 2.64 | 0.879 | 0.0193 | 0.501 | 1.8 | 0.717 | 1.98 | 0.495 | 1.68
13 | CGTCCATGGTCAAAGGTCAGTGAAGAGATGACGG | 3.85 | 3.63 | 0.607 | 3.29 | 0.097 | 4.92 | 7.27 | 7.01 | 5.64 | 7.4 | 0.409 | 3.55 | 0.423 | 0.425 | 6.15 | 4.15 | 0.407 | 5.38 | 0.504 | 4.41
14 | TCTATTAGTTGAAGGGCAACCCACGAGTCCGTTT | 0.7 | 1.04 | 0.728 | 1.18 | 0.631 | 1.08 | 0.343 | 2.04 | 3.83 | 2.89 | 2.65 | 0.706 | 0.623 | 0.929 | 1.43 | 1.02 | 1.09 | 0.823 | 1.21 | 1.65
